Experimental data as given in PubChem BioAssay (NCI).
About 79,000 compounds went through this panel and 15% of them were active in at least one assay; those are over-represented in the sample as a whole. A number with no mark means an inactive call. The source made the active and inactive calls. Cut-off read from the data, not from the text of the source: active = growth inhibition above about 70%; inactive = the rest. Where a SMILES comes first, the peptide text is derived from it. The star is where a group is joined. Cbz = O=C(OCc1ccccc1)*

Assay: NCI Yeast Anticancer Drug Screen. Data for the rad50 strain (AID 155);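 note: 0% = growth of vehicle-only cultures of the same strain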
Conditions: S. cerevisiae rad50 strain growth inhibition; at 50.0 µM; hits give high values
Procedure, shortened: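 Genetically altered yeast (DNA repair pathway); compound treatment; growth inhibition vs vehicle ctrl.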
For CCc1ccc(NC(=S)NC(=O)C(C)Oc2ccccc2)cc1 (stereo not given), the growth inhibition was 39.5%. COc1ccc(NC(=O)CCC2=CC(=O)CC(c3ccccc3)O2)cc1 (stereo not given) gave a growth inhibition of 2.9%. Compound CCOc1c(N=Nc2ccccc2C)c(C)nn1C(N)=S has a growth inhibition of 18.1%. Cc1c([N+](=O)[O-])cc(C(C)(C)C)c(OC(=O)Nc2cccc(Cl)c2)c1[N+](=O)[O-] gave a growth inhibition of 60.7%. With CCOC(=O)c1cnc(=S)[nH]c1N the growth inhibition was 40.5%. With COc1ccc(CC(N)C(=O)OCCCl)cc1 (stereo not given) the growth inhibition was 6.65%. In the case of C=C(C)c1ccccc1S(=O)(=O)c1ccccc1C(C)(C)O, the growth inhibition is reported as -23.4%. Work on Cc1ccc(-n2cc(-c3ccc(Cl)cc3)c3c2N=CN2NC(c4cccs4)=NC32)cc1 (stereo not given) yielded a growth inhibition of -32.8%. O=C(/C=C(\C(=O)c1ccccc1)c1ccccc1)c1ccc(Cl)cc1 showed a growth inhibition of -12%. Work on O=c1cc(NCc2c(Cl)cccc2[N+](=O)[O-])[nH]c(=O)[nH]1 yielded a growth inhibition of -8.8%. Work on CN(C)CCN(C)CC(C)(C)C(=O)/C=C/c1ccccc1 yielded a growth inhibition of -26%. c1nnc2c3c4c(sc3ncn12)CCCC4 showed a growth inhibition of 0.4%. With CCC(O)C(=O)O (stereo not given) the growth inhibition was -28.6%. Work on COc1cc(/C=N/NC(=O)Cc2cccc3ccccc23)ccc1O yielded a growth inhibition of 21.1%. In the case of Cc1cc2c(cc1C)NC(=O)C(NC(=O)c1ccc(Cl)cc1)C=N2 (stereo not given), the growth inhibition is reported as -0.55%. CCOC(=O)c1[nH]c(Cc2[nH]c(C(=O)OCC)c(CC)c2C)c(C)c1CC gave a growth inhibition of 7.8%. O=C(NC(=O)c1c(F)cccc1F)Nc1cccc(C(F)(F)F)c1 gave a growth inhibition of 8.55%. COc1ccc(C2CC(c3cc(C)ccc3O)=NC(N)=N2)cc1 (stereo not given) gave a growth inhibition of 19.6%. In the case of CC(=O)Nc1cccc(/C=C/c2ccc([N+](=O)[O-])cc2)c1, the growth inhibition is reported as 52.8%. O=C1OCCC1=P(c1ccccc1)(c1ccccc1)c1ccccc1 showed a growth inhibition of -5.6%. Compound O/N=C/c1nc2ccccc2s1 has a growth inhibition of 10.2%. Cc1ccc(S(=O)(=O)Nc2ccccc2-c2nc3c(Cl)ccc(Cl)c3c(=O)o2)cc1 gave a growth inhibition of 33.6%. With Cc1cccc(NC(=O)O/N=C(\Cl)C(C)C)c1 the growth inhibition was -13.8%. For CC(C)(C)C(=O)/C=C/c1ccc(Oc2ccccc2)cc1, the growth inhibition was 27.8%. For C=Cc1ccc(C)[n+](C[Si](C)(C)O[Si](C)(C)C)c1, the growth inhibition was -7.75%. CCOC(=O)CCC(NC(=O)C(CCC(=O)O)NC(=O)OCc1ccccc1)C(=O)OCC (stereo not drawn) (Cbz-Glu-Glu(OEt)-OEt; configuration not given here) gave a growth inhibition of 26.4%. COC(=O)C(=O)C1CCc2c(ccc3c2CCCC3)C1 (stereo not given) showed a growth inhibition of 0.8%. Work on CC(=O)OCCOCNC(=S)N/N=C/c1ccc([N+](=O)[O-])s1 yielded a growth inhibition of 35.4%. Compound Nc1cccc2ncccc12 has a growth inhibition of 0.6%. Work on COC(=O)C(C)NC(=O)C(C)NC(=O)c1cc(OC)c(OC)c(OC)c1 (stereo not given) yielded a growth inhibition of 28.2%. For Clc1ccc(C2ON=C(c3ccccc3)N2C23CC4CC(CC(C4)C2)C3)cc1 (stereo not given), the growth inhibition was -23.2%. For O=C(CCc1n[nH]c(=S)o1)Nc1ccccc1, the growth inhibition was 18.4%. CC(=O)c1cc(C(C)=O)c(CC(=O)C(=O)Nc2cccc(C)c2C)nc1CC(=O)C(=O)Nc1cccc(C)c1C showed a growth inhibition of 2.9%. CCCCC(CC)C1OCCS1 (stereo not given) showed a growth inhibition of 5.95%. Compound CN1CCN(c2nc3c(c(=O)n(C)c(=O)n3C)n2C)CC1 has a growth inhibition of -4.9%. In the case of O=C1C(=O)N(c2cc(Cl)ccc2Cl)C(=O)C(=O)C1c1nc2ccccc2s1, the growth inhibition is reported as -7.8%. Compound O=C1NC(c2ccccc2Cl)Nc2ccccc21 (stereo not given) has a growth inhibition of -1.1%. With Nc1nc2c(c(=O)[nH]1)CN(CCCN1CCOCC1)CN2 the growth inhibition was -36.2%. CCCCCCCCCCCCCCCCC(NC(C)=O)(C(=O)OCC)C(=O)OCC showed a growth inhibition of 23.9%. Work on Nc1ccc2c(c1)NCC2 yielded a growth inhibition of -27.6%.

Assay: NCI Yeast Anticancer Drug Screen. Data for the mec2-1 strain (AID 157)
Conditions: S. cerevisiae mec2-1 strain, at 50.0 µM, hits give high values
Procedure, shortened: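 Mutant yeast (mec2-1) grown with compound; growth inhibition relative to vehicle control reported.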
In the case of CCc1ccc(NC(=S)NC(=O)C(C)Oc2ccccc2)cc1 (stereo not given), the growth inhibition is reported as 21.6%. COc1ccc(NC(=O)CCC2=CC(=O)CC(c3ccccc3)O2)cc1 (stereo not given) gave a growth inhibition of 9.65%. With CCOc1c(N=Nc2ccccc2C)c(C)nn1C(N)=S the growth inhibition was 0.7%. With Cc1c([N+](=O)[O-])cc(C(C)(C)C)c(OC(=O)Nc2cccc(Cl)c2)c1[N+](=O)[O-] the growth inhibition was 74% (active). Compound CCOC(=O)c1cnc(=S)[nH]c1N has a growth inhibition of -8.35%. Compound COc1ccc(CC(N)C(=O)OCCCl)cc1 (stereo not given) has a growth inhibition of -0.4%. With C=C(C)c1ccccc1S(=O)(=O)c1ccccc1C(C)(C)O the growth inhibition was 5.1%. Cc1ccc(-n2cc(-c3ccc(Cl)cc3)c3c2N=CN2NC(c4cccs4)=NC32)cc1 (stereo not given) gave a growth inhibition of -5.8%. For O=C(/C=C(\C(=O)c1ccccc1)c1ccccc1)c1ccc(Cl)cc1, the growth inhibition was 8.5%. Work on O=c1cc(NCc2c(Cl)cccc2[N+](=O)[O-])[nH]c(=O)[nH]1 yielded a growth inhibition of 37.5%. CN(C)CCN(C)CC(C)(C)C(=O)/C=C/c1ccccc1 showed a growth inhibition of 2.55%. Work on c1nnc2c3c4c(sc3ncn12)CCCC4 yielded a growth inhibition of -5.05%. In the case of CCC(O)C(=O)O (stereo not given), the growth inhibition is reported as -26.8%. Work on COc1cc(/C=N/NC(=O)Cc2cccc3ccccc23)ccc1O yielded a growth inhibition of 9.5%. Compound Cc1cc2c(cc1C)NC(=O)C(NC(=O)c1ccc(Cl)cc1)C=N2 (stereo not given) has a growth inhibition of 15.6%. For CCOC(=O)c1[nH]c(Cc2[nH]c(C(=O)OCC)c(CC)c2C)c(C)c1CC, the growth inhibition was -1.1%. In the case of O=C(NC(=O)c1c(F)cccc1F)Nc1cccc(C(F)(F)F)c1, the growth inhibition is reported as 6.15%. For COc1ccc(C2CC(c3cc(C)ccc3O)=NC(N)=N2)cc1 (stereo not given), the growth inhibition was 12.8%. Compound CC(=O)Nc1cccc(/C=C/c2ccc([N+](=O)[O-])cc2)c1 has a growth inhibition of 42.6%. O=C1OCCC1=P(c1ccccc1)(c1ccccc1)c1ccccc1 showed a growth inhibition of -30.9%. In the case of O/N=C/c1nc2ccccc2s1, the growth inhibition is reported as 22.8%. Compound Cc1ccc(S(=O)(=O)Nc2ccccc2-c2nc3c(Cl)ccc(Cl)c3c(=O)o2)cc1 has a growth inhibition of 0.15%. Work on Cc1cccc(NC(=O)O/N=C(\Cl)C(C)C)c1 yielded a growth inhibition of -34.9%. CC(C)(C)C(=O)/C=C/c1ccc(Oc2ccccc2)cc1 gave a growth inhibition of -28.7%. For C=Cc1ccc(C)[n+](C[Si](C)(C)O[Si](C)(C)C)c1, the growth inhibition was -39%. Work on CCOC(=O)CCC(NC(=O)C(CCC(=O)O)NC(=O)OCc1ccccc1)C(=O)OCC (stereo not drawn) (Cbz-Glu-Glu(OEt)-OEt; configuration not given here) yielded a growth inhibition of -6.25%. Work on COC(=O)C(=O)C1CCc2c(ccc3c2CCCC3)C1 (stereo not given) yielded a growth inhibition of 17.4%. CC(=O)OCCOCNC(=S)N/N=C/c1ccc([N+](=O)[O-])s1 gave a growth inhibition of -5.2%. With Nc1cccc2ncccc12 the growth inhibition was -9.95%. For COC(=O)C(C)NC(=O)C(C)NC(=O)c1cc(OC)c(OC)c(OC)c1 (stereo not given), the growth inhibition was 17.8%. In the case of Clc1ccc(C2ON=C(c3ccccc3)N2C23CC4CC(CC(C4)C2)C3)cc1 (stereo not given), the growth inhibition is reported as -27%. For O=C(CCc1n[nH]c(=S)o1)Nc1ccccc1, the growth inhibition was 17.4%. CC(=O)c1cc(C(C)=O)c(CC(=O)C(=O)Nc2cccc(C)c2C)nc1CC(=O)C(=O)Nc1cccc(C)c1C gave a growth inhibition of -6.3%. Work on CCCCC(CC)C1OCCS1 (stereo not given) yielded a growth inhibition of -24.4%. CN1CCN(c2nc3c(c(=O)n(C)c(=O)n3C)n2C)CC1 showed a growth inhibition of 5.35%. With O=C1C(=O)N(c2cc(Cl)ccc2Cl)C(=O)C(=O)C1c1nc2ccccc2s1 the growth inhibition was 18.6%. Work on O=C1NC(c2ccccc2Cl)Nc2ccccc21 (stereo not given) yielded a growth inhibition of 4.1%. Nc1nc2c(c(=O)[nH]1)CN(CCCN1CCOCC1)CN2 gave a growth inhibition of -26.1%. Work on CCCCCCCCCCCCCCCCC(NC(C)=O)(C(=O)OCC)C(=O)OCC yielded a growth inhibition of 1.65%. Nc1ccc2c(c1)NCC2 gave a growth inhibition of -45.7%.
